This is an account of results in ChEMBL document CHEMBL2218924, “A broad activity screen in support of a chemogenomic map for kinase signalling research and drug discovery” (Biochem J, 2013).

In test [1] the target is T1, Ephrin type-A receptor 3 (Homo sapiens) (UniProt P29320).
T1 sequence (whole entry): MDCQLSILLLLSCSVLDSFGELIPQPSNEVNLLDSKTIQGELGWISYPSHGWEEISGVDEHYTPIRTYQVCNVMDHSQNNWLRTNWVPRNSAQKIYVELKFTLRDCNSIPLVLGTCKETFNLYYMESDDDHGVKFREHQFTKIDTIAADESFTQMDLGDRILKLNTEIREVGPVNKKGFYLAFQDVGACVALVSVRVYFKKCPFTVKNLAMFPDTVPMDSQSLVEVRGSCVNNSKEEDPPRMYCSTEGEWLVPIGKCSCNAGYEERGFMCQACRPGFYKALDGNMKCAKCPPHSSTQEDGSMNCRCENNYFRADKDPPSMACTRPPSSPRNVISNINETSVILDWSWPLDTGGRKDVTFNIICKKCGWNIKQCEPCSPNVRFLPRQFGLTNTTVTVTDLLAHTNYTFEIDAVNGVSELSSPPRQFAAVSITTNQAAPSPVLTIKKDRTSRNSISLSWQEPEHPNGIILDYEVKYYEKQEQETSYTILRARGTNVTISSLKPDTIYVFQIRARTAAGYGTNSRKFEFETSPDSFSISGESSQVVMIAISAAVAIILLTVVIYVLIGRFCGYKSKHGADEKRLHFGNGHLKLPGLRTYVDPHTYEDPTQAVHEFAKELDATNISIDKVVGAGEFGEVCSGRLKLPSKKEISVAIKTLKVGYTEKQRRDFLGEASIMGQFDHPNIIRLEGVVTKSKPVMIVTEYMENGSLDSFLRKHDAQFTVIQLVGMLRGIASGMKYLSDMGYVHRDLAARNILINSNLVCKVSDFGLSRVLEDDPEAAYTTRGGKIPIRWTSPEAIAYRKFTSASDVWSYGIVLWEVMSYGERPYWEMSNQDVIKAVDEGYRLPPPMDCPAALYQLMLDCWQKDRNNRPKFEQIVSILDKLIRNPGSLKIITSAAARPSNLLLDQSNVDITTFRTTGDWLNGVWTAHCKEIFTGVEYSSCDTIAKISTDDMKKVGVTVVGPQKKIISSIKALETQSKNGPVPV
To be noted: at 10 µM.

Test [2] deals with Ephrin type-A receptor 7 (Homo sapiens) (UniProt Q15375). To be noted: at 1 µM.
Sequence of Ephrin type-A receptor 7 (Homo sapiens) (Q15375 28-998 limits assumed): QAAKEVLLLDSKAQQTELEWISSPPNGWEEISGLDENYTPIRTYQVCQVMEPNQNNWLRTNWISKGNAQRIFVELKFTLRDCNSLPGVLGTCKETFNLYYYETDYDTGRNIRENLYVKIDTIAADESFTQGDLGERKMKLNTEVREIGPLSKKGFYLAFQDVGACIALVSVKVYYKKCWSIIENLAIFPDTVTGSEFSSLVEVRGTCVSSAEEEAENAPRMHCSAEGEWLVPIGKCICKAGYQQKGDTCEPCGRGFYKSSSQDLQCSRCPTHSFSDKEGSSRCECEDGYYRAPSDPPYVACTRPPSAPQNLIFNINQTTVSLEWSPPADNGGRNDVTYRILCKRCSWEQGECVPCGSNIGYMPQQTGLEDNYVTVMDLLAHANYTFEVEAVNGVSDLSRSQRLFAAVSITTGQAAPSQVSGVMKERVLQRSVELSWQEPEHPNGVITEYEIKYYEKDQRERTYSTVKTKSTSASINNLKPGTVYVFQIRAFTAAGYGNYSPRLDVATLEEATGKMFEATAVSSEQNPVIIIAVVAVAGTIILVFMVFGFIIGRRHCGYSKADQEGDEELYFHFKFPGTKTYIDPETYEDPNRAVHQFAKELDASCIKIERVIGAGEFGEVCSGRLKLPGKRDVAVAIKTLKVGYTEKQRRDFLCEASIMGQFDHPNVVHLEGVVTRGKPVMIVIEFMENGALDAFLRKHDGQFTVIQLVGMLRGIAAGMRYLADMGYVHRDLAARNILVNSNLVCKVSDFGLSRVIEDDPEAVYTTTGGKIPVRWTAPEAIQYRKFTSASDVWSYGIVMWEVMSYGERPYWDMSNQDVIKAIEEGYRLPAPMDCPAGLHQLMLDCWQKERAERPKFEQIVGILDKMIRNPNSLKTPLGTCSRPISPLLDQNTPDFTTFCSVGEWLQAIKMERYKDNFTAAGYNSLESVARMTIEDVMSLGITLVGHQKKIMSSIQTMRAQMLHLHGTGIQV
Test [3] shares this target. To be noted: at 10 µM.
Test [4] concerns the target T2, Ephrin type-A receptor 8 (Homo sapiens) (UniProt P29322).
T2 sequence (whole entry): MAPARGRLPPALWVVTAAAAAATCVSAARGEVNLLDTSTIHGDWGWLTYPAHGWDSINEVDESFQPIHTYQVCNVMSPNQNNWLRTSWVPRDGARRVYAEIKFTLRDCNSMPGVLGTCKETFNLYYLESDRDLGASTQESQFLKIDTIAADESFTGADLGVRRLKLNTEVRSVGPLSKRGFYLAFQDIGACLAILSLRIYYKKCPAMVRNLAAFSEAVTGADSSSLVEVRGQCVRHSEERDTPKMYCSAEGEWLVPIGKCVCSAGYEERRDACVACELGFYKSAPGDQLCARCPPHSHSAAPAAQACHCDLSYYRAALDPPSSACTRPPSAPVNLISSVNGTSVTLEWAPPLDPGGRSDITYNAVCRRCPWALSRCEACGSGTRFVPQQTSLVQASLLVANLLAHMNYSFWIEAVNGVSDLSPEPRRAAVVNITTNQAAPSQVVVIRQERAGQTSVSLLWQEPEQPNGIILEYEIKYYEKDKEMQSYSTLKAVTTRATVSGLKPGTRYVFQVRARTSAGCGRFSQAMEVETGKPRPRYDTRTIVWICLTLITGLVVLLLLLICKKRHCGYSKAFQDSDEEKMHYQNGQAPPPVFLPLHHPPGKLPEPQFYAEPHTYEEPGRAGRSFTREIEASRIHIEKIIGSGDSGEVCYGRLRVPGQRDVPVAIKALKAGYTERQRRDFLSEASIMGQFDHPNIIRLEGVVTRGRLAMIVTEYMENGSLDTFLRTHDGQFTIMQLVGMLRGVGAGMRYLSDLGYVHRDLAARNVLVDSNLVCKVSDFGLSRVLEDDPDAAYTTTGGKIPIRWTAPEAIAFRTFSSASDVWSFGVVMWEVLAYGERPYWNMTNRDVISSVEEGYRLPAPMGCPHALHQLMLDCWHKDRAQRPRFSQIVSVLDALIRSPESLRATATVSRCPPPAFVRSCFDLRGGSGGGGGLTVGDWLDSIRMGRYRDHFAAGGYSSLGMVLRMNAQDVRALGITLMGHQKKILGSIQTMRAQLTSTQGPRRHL
Particulars: at 1 µM; call rule not given here.

Test [5] deals with T2, Ephrin type-A receptor 8 (Homo sapiens). To be noted: at 10 µM.
Test [6] deals with T3, Ephrin type-B receptor 1 (Homo sapiens) (UniProt P54762).
T3 sequence (whole entry): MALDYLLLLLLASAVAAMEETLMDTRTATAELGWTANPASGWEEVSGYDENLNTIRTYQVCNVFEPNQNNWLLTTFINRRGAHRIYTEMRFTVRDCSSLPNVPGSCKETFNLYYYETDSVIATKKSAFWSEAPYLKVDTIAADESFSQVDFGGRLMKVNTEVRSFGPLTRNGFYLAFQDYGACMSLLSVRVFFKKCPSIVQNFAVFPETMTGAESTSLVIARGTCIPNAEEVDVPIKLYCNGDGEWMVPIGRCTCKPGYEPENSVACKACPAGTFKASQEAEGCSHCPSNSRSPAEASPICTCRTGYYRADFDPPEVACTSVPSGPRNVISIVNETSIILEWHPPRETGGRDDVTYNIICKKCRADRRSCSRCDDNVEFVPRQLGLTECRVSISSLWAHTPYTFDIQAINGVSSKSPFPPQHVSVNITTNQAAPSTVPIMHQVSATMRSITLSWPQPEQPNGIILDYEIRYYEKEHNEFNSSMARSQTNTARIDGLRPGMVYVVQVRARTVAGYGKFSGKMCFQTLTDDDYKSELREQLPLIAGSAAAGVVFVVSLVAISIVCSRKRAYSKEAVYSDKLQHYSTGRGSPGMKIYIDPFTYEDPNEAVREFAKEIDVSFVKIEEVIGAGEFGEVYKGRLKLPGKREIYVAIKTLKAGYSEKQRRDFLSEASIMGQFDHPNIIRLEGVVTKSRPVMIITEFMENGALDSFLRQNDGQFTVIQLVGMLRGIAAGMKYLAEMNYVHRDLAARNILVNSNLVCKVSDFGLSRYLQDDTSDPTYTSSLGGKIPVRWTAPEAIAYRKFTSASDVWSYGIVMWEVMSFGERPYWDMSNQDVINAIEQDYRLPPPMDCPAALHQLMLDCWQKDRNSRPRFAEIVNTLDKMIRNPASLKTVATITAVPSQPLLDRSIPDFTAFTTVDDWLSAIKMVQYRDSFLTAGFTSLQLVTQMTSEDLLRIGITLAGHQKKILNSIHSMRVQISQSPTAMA
Particulars: at 1 µM.

Test [7] concerns the target T3, Ephrin type-B receptor 1 (Homo sapiens). To be noted: at 10 µM.
Test [8] addresses T4, Ephrin type-B receptor 3 (Homo sapiens) (UniProt P54753).
T4 sequence (whole entry): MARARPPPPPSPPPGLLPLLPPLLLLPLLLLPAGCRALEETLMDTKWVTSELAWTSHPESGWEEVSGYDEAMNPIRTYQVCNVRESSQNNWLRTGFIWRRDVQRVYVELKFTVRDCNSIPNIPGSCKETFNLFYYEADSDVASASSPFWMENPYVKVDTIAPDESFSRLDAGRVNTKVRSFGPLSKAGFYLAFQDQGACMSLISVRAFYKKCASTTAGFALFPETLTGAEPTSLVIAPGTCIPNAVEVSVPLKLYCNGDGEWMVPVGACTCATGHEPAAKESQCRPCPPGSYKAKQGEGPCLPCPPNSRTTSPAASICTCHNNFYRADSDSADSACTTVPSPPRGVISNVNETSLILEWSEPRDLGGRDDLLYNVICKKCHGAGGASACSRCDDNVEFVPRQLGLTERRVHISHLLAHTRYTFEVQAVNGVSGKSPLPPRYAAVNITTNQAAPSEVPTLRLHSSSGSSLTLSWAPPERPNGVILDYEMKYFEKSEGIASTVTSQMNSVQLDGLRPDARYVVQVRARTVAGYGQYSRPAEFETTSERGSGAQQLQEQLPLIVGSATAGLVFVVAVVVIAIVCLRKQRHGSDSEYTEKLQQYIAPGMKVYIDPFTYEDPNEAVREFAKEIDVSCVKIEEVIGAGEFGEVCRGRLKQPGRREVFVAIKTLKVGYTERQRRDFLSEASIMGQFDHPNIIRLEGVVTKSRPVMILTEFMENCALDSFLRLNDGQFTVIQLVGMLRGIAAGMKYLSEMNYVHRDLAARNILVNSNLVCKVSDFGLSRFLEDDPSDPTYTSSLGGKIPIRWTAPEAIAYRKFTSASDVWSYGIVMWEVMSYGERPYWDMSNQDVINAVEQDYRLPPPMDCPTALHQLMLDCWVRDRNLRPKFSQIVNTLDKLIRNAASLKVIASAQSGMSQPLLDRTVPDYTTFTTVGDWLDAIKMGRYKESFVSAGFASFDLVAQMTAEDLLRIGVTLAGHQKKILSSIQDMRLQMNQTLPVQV
To be noted: at 1 µM.

In test [9] the target is T4, Ephrin type-B receptor 3 (Homo sapiens). To be noted: at 10 µM.
The target in test [10] is T5, Ephrin type-B receptor 4 (Homo sapiens) (UniProt P54760).
T5 sequence (whole entry): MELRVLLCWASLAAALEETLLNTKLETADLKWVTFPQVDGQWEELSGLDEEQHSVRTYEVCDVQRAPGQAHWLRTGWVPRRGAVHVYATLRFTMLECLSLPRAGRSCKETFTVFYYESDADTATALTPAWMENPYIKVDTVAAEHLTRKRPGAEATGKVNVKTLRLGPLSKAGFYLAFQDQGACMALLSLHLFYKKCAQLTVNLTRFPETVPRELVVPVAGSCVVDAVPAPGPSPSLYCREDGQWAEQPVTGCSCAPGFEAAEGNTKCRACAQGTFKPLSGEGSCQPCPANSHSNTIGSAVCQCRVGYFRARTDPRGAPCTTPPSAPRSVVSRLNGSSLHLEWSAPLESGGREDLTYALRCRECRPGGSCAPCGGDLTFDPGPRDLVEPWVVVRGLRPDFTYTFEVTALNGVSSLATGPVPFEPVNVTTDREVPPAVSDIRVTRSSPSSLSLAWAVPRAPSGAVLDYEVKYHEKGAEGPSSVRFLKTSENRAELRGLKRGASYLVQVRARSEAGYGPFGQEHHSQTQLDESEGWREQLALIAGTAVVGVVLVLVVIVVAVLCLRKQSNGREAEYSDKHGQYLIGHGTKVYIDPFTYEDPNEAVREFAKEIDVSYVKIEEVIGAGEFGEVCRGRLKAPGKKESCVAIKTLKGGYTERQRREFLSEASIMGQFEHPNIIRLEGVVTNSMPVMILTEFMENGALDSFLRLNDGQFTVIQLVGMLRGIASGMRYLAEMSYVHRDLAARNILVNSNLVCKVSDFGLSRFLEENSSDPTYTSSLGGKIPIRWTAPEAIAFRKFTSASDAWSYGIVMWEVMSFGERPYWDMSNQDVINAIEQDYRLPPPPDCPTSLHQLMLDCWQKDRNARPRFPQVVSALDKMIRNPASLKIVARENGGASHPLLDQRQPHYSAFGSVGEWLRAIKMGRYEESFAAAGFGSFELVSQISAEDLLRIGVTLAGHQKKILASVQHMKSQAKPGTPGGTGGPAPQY
Particulars: at 1 µM.

Test [11] addresses T5, Ephrin type-B receptor 4 (Homo sapiens). Particulars: at 10 µM.
In test [12] the target is Focal adhesion kinase 1 (Homo sapiens) (UniProt Q05397). To be noted: at 1 µM.
Sequence of Focal adhesion kinase 1 (Homo sapiens) (Q05397 2-1052 limits assumed): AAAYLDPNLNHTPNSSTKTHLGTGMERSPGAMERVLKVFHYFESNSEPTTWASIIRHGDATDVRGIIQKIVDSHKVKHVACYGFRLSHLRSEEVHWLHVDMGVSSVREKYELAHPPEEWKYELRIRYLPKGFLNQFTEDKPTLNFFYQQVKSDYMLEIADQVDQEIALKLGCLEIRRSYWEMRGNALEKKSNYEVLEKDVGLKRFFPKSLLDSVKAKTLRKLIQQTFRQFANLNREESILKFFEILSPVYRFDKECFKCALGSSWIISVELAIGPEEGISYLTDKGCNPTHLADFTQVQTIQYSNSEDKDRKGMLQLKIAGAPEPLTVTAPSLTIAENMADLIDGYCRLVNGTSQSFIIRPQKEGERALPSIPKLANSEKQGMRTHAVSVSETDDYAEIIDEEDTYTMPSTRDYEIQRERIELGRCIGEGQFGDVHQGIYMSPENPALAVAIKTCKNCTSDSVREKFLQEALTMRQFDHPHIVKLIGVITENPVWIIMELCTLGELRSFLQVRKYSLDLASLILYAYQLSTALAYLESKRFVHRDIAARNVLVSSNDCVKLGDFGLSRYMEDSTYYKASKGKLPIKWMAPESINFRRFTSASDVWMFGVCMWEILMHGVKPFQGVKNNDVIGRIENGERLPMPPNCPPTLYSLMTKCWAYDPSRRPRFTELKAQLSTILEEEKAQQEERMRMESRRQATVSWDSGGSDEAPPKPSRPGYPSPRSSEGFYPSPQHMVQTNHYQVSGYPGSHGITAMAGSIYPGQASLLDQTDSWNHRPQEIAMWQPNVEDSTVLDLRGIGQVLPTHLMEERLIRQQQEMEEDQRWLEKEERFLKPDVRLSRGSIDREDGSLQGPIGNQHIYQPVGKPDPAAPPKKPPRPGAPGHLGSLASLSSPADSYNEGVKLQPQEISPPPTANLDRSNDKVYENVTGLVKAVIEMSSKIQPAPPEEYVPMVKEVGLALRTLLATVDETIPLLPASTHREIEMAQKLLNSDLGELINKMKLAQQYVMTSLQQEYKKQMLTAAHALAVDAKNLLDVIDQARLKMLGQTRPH
Test [13] has as its target Ephrin type-A receptor 5 (Homo sapiens) (UniProt P54756). Particulars: at 10 µM.
Test [14] addresses Receptor tyrosine-protein kinase erbB-4 (Homo sapiens) (UniProt Q15303). To be noted: at 10 µM.

Sequence of Ephrin type-A receptor 5 (Homo sapiens) (P54756 whole entry): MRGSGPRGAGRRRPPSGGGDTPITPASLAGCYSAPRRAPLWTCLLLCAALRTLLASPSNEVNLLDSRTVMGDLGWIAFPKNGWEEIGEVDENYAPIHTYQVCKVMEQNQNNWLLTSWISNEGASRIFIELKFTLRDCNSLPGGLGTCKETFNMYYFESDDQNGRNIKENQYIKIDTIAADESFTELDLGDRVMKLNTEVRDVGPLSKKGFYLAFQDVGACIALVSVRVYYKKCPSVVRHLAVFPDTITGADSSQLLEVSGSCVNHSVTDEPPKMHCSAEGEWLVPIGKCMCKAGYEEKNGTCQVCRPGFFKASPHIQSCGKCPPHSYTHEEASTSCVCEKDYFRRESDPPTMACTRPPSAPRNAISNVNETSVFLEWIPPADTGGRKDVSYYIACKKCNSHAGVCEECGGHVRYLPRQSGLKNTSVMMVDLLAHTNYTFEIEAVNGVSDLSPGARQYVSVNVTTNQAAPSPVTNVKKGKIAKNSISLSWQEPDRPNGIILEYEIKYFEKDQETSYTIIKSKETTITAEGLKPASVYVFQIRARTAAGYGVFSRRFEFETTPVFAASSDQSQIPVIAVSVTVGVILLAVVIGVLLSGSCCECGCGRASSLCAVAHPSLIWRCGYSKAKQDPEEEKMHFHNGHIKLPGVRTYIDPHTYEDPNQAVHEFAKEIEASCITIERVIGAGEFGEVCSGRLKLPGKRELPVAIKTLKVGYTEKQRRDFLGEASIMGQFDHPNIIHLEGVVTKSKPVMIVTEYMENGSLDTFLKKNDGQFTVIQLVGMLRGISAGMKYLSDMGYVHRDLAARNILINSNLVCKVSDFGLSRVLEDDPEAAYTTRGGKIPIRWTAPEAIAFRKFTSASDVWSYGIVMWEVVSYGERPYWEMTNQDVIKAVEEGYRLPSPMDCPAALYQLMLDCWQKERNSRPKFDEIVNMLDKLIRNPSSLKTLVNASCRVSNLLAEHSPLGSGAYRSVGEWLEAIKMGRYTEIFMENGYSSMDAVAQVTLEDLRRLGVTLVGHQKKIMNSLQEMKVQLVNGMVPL
Sequence of Receptor tyrosine-protein kinase erbB-4 (Homo sapiens) (Q15303 whole entry): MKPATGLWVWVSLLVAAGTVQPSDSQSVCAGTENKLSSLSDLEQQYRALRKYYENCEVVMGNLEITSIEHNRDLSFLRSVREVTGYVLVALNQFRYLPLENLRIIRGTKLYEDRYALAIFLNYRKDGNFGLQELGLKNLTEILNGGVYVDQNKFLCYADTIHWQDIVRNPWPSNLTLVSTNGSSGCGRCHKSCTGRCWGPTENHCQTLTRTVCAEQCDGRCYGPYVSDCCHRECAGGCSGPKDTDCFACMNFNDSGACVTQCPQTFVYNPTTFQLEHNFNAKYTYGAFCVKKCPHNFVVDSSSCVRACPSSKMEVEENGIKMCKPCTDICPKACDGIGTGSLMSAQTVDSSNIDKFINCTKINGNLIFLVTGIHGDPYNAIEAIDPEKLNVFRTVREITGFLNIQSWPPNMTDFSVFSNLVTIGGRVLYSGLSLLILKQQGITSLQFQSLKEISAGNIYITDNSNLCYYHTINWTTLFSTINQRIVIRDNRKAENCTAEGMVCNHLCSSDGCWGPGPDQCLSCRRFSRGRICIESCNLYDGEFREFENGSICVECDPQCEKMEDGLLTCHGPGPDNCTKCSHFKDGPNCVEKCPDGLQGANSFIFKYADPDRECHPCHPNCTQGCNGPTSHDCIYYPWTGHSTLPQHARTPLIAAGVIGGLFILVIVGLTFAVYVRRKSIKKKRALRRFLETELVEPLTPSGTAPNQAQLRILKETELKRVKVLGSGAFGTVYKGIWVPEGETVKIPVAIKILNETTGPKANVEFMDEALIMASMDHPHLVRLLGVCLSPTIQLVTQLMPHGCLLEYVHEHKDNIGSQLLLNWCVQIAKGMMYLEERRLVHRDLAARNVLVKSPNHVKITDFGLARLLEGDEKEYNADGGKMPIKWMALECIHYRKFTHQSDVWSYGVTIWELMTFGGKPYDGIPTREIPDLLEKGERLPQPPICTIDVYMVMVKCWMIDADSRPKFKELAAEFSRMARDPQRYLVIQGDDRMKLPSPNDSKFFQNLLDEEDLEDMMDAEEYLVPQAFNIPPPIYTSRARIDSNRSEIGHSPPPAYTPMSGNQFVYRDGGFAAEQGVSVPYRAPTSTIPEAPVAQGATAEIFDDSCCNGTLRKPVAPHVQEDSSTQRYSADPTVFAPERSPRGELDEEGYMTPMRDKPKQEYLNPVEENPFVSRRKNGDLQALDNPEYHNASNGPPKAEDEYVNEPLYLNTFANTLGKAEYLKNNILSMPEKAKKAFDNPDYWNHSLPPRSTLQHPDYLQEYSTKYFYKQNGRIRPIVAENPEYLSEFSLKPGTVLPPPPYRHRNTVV

On to `CCN(CC)CCNC(=O)c1c(C)[nH]c(/C=C2\C(=O)Nc3ccc(Cl)cc32)c1C`, for which the residual activity – broadly, the signal under treatment as a percentage of the control signal – in [1] came out at 47%; in test [2], 79%; in test [3] it was 24%; in [4], 100%; in test [5] it was 55%; in test [6], 64%. Also, the residual activity in test [7] was 24%; in test [8], 129% (inactive); in test [9], 130%; in [10], 100%; in test [11], 35%; in [12], 15%.
As to `Nc1n[nH]c2nc3ccccc3nc12`, the residual activity in [1] was 98%; in [13] it was 97%; in [2] it was 99%; in test [3], 79%; in [5] it was 91%; in [10], 97%. The residual activity in test [11] was determined as 77%; in test [14], 87%; in [12] it was 97%.
